A number with no mark means an inactive call. Activity calls are given as the source filed them. The call rests on the fitted dose curve; in most records, active means well fitted curve in the direction sought with a large enough effect in the repeat runs; inconclusive means weak or mixed curves; inactive means flat fitted curve, though single readings scatter.
Assay: qHTS assay to test for compound auto fluorescence at 535 nm (green) in HEK293 cells (AID 720680)
Settings: green autofluorescence 485/535 nm; series mostly up to 91.3 µM
With `CC(C)O` the outcome was “inactive”.
In the case of `CC(=O)OC1C2(C)CCC(C2)C1(C)C` (configuration not stated), the outcome is reported as “inactive”.
With `OCc1c2ccccc2cc2ccccc12` the outcome was “inactive”.
In the case of `CC/C=C\CCOC(=O)CCCCC`, the outcome is reported as “inactive”.
For `NC/C=C/C(=O)O`, the outcome was “inactive”.
In the case of `COc1ccc2nc(NC(=O)Nc3ccccc3)sc2c1`, the outcome is reported as “inactive”.
For `Cc1ccccc1C(=O)Nc1ccc(C(=O)N2CCCC(O)c3cc(Cl)ccc32)c(C)c1` (configuration not stated), the outcome was “inactive”.
For `CN(CCCN1c2ccccc2CCc2ccccc21)CC(=O)c1ccc(Cl)cc1`, the outcome was “inactive”.
With `COC(=O)c1ccc2cc(C(=O)OC)ccc2c1` the fluorescence, % of fluorescein was -0.0047% [at 18.6 µM].
For `CCC/C=C/CO`, the outcome was “inactive”.
In the case of `CCOC(=O)CS`, the outcome is reported as “inactive”.
`COc1cc(N)c(Cl)cc1C(=O)NC1CCN(Cc2ccccc2)CC1` showed a fluorescence, % of fluorescein of 0.0161% [at 18.6 µM].

From PubChem BioAssay (Tox21)
On the % scale 0 is the no-effect control and ±100 the full control effect.
